# According to PubChem BioAssay (NCATS):
# Values without a mark were called inactive. Inconclusive results are not listed. The source made the active and inactive calls. Unless noted, calls come from the whole dose curve; as a rule, active = well fitted curve in the direction sought with a large enough effect; inconclusive = small, poorly fitted or top-dose-only effect, or another doubt; inactive = no such curve, though single readings can be large; an effect the other way counts as inactive or inconclusive.
# Target: 3',5'-cyclic-AMP phosphodiesterase 4B (Homo sapiens) (UniProt Q07343)
# Assay: qHTS Assay for Inhibitors of PDE-IV (AID 607; active = well fitted activation curve with a large enough effect in the main read-out, with a control signal flat, not every such curve was filed as active; note: potency is the fitted concentration of half-maximal effect; for activation (PDE inhibition): % of control where 0% means no effect)
# Conditions: HEK293 ACTOne CNG channel cells, membrane potential fluorescence; series mostly up to 22.9 µM; activation (PDE inhibition): at the top concentration
# Summary of the method: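 The readout is membrane depolarisation from a cAMP-sensing CNG channel, detected with a potential dye at ex 535/em 590. Cells were HEK293-derived (endogenous PDE-IV) at 1000 cells/well, titrated up to 22.9 uM final.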
# Chain of 3',5'-cyclic-AMP phosphodiesterase 4B (Homo sapiens) (Q07343 whole entry, looked up): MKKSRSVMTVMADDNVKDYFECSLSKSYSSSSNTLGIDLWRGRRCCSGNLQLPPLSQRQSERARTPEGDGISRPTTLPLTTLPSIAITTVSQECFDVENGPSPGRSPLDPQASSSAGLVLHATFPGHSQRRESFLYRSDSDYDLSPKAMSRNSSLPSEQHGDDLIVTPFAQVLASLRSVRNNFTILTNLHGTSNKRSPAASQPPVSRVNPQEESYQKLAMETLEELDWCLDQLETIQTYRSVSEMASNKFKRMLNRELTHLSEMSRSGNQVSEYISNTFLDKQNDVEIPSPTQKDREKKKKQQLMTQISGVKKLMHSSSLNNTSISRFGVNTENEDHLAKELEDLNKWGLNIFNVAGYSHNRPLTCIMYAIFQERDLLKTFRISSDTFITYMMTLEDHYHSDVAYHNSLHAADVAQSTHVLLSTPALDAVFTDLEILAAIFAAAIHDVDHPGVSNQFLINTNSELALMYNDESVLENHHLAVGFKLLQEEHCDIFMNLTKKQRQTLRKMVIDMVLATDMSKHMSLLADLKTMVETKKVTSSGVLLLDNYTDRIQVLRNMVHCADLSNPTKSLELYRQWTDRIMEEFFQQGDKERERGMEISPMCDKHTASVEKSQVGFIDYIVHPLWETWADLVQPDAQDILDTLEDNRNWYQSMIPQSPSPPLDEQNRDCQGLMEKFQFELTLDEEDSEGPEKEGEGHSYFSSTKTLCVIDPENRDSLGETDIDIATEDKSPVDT
SMILES,activation (PDE inhibition) [%],Potency
OC[C@@H](O)COc1cccc2ccccc12,27.2,
O=C(c1ccc2c(c1)OCO2)N1CCCCC1,10.4,
CCCn1c(=O)c2[nH]c(-c3ccccc3)nc2n(CCC)c1=O,,0.379 µM (active)
C#CCCCCCCCCCCCCCCCC(=O)O,-29.4,
C[C@@H]1c2ccccc2CN1CC1=NCCN1,2.07,
Cc1cc(Cn2cnc3c2C[C@@H](C(=O)O)N(C(=O)C(c2ccccc2)c2ccccc2)C3)ccc1N(C)C,8.14,
COCCNC(=O)COc1ccc(OCCNC[C@@H](O)COc2ccccc2)cc1,5.19,
CSc1nc(NC2CCCC2)c([N+](=O)[O-])c(NC2CCCC2)n1,3.18,
COC(=O)/C=C\c1cc(O)ccc1O,-8.6,
CCCCCCCCCCCCC(=O)N1CCCC[C@H]1CNC(=O)[C@@H](N)CCCCN,-5.66,
CCOC(=O)C1=C(C)NC(c2ccccc2)=C(C(=O)OCc2ccc([N+](=O)[O-])cc2)[C@@H]1C#Cc1ccccc1,5.48,
CC(=O)[C@H](CC(C)C)NC(=O)[C@@H](CC(C)C)NC(=O)[C@H](CC(C)C)NC(=O)OCc1ccccc1,-32.7,
c1ccc2cc(C3=NCCN3)ncc2c1,1.56,
CC#CCOC(=O)C1=CCCN(C)C1,-20.5,
CCCCC#Cc1nc(NC)c2ncn([C@@H]3O[C@@H](CO)[C@H](O)[C@H]3O)c2n1,34.3,
Cc1noc(NS(=O)(=O)c2cccc3c(N(C)C)cccc23)c1C,60.8,
O=c1nc2ccccc2c2n1C[C@H](CN1CCN(c3ccccc3)CC1)N2,-0.436,

# Target: Cytochrome P450 2C9 (Homo sapiens) (UniProt P11712)
# Assay: qHTS Assay for Inhibitors and Substrates of Cytochrome P450 2C9 (AID 883); note: nearly all actives have a fitted effect of over 60% in size; note: potency is the fitted concentration of half-maximal effect; for activity change, negative = inhibition: % is set by controls: 0 for no effect and ±100 for the full control effect
# Conditions: recombinant CYP2C9, luciferin-H luminescence, 60 min; series mostly up to 57.1 µM; activity change, negative = inhibition: at the top concentration
# Summary of the method: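 Inhibition of CYP2C9 is scored as loss of luminescence, with 57uM sulphaphenazole defining 100% inhibition. Substrate Luciferin-H is used at 100uM, equal to its KM; enzyme at 10nM in 25mM KPO4, 60 min at 37C with NADPH regeneration.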
# Chain of Cytochrome P450 2C9 (Homo sapiens) (P11712 whole entry, looked up): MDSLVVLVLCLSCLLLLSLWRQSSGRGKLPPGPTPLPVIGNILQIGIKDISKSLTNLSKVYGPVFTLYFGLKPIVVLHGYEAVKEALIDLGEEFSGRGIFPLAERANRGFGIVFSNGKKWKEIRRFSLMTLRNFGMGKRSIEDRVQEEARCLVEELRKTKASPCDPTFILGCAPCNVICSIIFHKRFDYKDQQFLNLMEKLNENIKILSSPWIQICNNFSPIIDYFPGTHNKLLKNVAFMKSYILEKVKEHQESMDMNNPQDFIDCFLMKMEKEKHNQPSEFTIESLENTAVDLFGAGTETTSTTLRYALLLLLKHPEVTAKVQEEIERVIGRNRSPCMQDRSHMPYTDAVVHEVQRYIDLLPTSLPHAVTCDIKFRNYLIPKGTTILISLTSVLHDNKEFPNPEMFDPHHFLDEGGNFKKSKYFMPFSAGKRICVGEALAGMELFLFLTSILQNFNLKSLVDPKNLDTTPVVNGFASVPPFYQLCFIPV
SMILES,"activity change, negative = inhibition [%]",Potency
O=C(N/N=C\c1ccccc1O)c1ccccc1O,15,
CCCn1c(=O)[nH]c2nc(-c3ccc(S(=O)(=O)O)cc3)[nH]c2c1=O,-6.47,
CSc1nc(NC2CCCC2)c([N+](=O)[O-])c(NC2CCCC2)n1,,2 µM (active)
COC(=O)/C=C\c1cc(O)ccc1O,,7.94 µM (active)
NCCCCNS(=O)(=O)c1ccc2c(Cl)cccc2c1,,2 µM (active)
CCCCC#Cc1nc(NC)c2ncn([C@@H]3O[C@@H](CO)[C@H](O)[C@H]3O)c2n1,,0.631 µM (active)
Cc1noc(NS(=O)(=O)c2cccc3c(N(C)C)cccc23)c1C,,0.631 µM (active)

# Target: Cytochrome P450 3A4 (Homo sapiens) (UniProt P08684)
# Assay: qHTS Assay for Activators of Cytochrome P450 3A4 (AID 885); note: nearly all actives have a fitted effect of over 65% in size
# Conditions: recombinant CYP3A4, Luciferin-PPXE luminescence, 60 min; series mostly up to 57.1 µM; activity change, positive = activation: at the top concentration
# Summary of the method: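 Steps: enzyme/substrate mix dispensed; compound added, 10 min RT; NADPH regeneration solution added, 60 min RT; luciferin detection buffer stops reaction; 20 min later luminescence measured.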
# Chain of Cytochrome P450 3A4 (Homo sapiens) (P08684 whole entry, looked up): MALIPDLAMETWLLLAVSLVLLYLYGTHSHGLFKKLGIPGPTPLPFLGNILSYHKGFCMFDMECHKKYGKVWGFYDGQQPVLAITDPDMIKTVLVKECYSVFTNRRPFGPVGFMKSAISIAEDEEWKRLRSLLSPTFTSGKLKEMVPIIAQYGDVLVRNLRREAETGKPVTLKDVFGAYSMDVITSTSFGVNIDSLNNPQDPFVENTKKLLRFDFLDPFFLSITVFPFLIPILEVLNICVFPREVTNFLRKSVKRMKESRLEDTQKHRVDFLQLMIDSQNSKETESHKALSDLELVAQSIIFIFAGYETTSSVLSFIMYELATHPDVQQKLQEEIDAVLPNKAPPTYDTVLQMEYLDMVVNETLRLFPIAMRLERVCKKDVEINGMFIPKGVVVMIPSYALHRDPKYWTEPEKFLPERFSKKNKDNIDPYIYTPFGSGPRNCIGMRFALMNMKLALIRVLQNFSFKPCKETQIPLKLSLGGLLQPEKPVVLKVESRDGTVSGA
row,SMILES,"activity change, positive = activation [%]"
1,O=C(N/N=C\c1ccccc1O)c1ccccc1O,-48.9
2,Fc1ccc([C@H]2CCNC[C@H]2COc2ccc3c(c2)OCO3)cc1,-83.4
3,CCCn1c(=O)c2[nH]c(-c3ccccc3)nc2n(CCC)c1=O,-53.7
4,C[C@@H]1c2ccccc2CN1CC1=NCCN1,-32.4
5,COc1cc(OC)c(C(=O)CCCCN2CCC3(CC2)NC(=O)NC3=O)cc1NS(=O)(=O)c1ccc(C(F)(F)F)cc1,-42.2
6,O=C1C(=O)N(Cc2ccc(Cl)c(Cl)c2)c2ccccc21,-55.6
7,COCCNC(=O)COc1ccc(OCCNC[C@@H](O)COc2ccccc2)cc1,-47.1
8,CCCCC(=O)NCCc1c(Cc2ccccc2)[nH]c2ccccc12,-75
9,CC[C@]1(O)C[C@@H]2CN(CCc3c([nH]c4ccccc34)[C@](C(=O)OC)(c3cc4c(cc3OC)N(C=O)[C@H]3[C@@](O)(C(=O)OC)[C@H](C(=O)OC)[C@@]5(CC)C=CCN6CC[C@]43[C@H]65)C2)C1,-54.6
10,CC(=O)OCCNC(=O)c1cccnc1,-33.5
11,CS(=O)(=O)Nc1ccc([N+](=O)[O-])cc1OC1CCCCC1,-47
12,COc1cccc(C=NC=Nc2cccc(OC)c2)c1,-68.6
13,NCCCCNS(=O)(=O)c1ccc2c(Cl)cccc2c1,-53.2
14,C[C@](O)(C(=O)Nc1ccc(S(=O)(=O)c2ccccc2)cc1)C(F)(F)F,-42.6
15,O=C(O)CC/C=C\C[C@@H]1CO[C@H](c2ccccc2Cl)O[C@@H]1c1ccccc1O,-30.7
16,Cc1noc(NS(=O)(=O)c2cccc3c(N(C)C)cccc23)c1C,-37.2
